# Bioassay records from PubChem.
# Shown are actives, neighbours in structure and some others; about 1.4% of the full set was active somewhere.
# APOBEC3A inh: blocks human APOBEC3A ssDNA deamination; actives 0.41% (n = 330,000); inhibition, % at 20 µM; P31941; recombinant A3A, FAM/TAMRA ssDNA deamination fluorescence;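 active = at least 40% inhibition at 20 µM here, with at most 30% in a related deaminase screen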;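 also: plate controls were A3A with DMSO for no effect and wells lacking A3A enzyme for full effect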
# Target sequence (P31941 whole entry, looked up): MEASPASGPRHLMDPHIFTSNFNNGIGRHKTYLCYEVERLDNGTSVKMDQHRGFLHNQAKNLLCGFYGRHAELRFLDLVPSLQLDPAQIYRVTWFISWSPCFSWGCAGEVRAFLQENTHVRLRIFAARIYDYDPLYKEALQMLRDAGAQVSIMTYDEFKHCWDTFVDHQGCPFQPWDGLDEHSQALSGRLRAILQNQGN
# GC-B act: GC-B (human) receptor activation; P20594; HEK293-GC-B cells, CNP EC30, cGMP TR-FRET; 0% at EC30 CNP, 100% saturating CNP; activation, % at 10 µM; actives 0.11% (n = 370,000);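 active = activation at 10 µM reaching about 35% in either raw or pattern-adjusted values, limit read from the data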
# FAS-TE inh: inhibitors of human fatty acid synthase thioesterase domain; recombinant FAS-TE, OMFH fluorogenic substrate, fluorescence endpoint; inhibition, % at 15 µM; actives 0.67% (n = 360,000); AID 602261;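 active = compounds whose normalised, plate-corrected inhibition of enzyme fluorescence in the single-dose primary screen is 50% or more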;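 also: 0% = DMSO with enzyme and 100% = substrate without enzyme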
# A3G deaminase: blocks human APOBEC3G single-stranded DNA deamination; actives 0.28% (n = 330,000); recombinant A3G, ssDNA deamination FAM/TAMRA fluorescence; inhibition, % at 20 µM; Q9HC16; AID 493012;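 active = inhibition of at least 40% at 20 µM, with no more than 30% in the related APOBEC3A deaminase screen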;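 also: plate controls were DMSO wells with A3G for no effect and wells lacking A3G enzyme for full effect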
# Target sequence (Q9HC16 whole entry, looked up): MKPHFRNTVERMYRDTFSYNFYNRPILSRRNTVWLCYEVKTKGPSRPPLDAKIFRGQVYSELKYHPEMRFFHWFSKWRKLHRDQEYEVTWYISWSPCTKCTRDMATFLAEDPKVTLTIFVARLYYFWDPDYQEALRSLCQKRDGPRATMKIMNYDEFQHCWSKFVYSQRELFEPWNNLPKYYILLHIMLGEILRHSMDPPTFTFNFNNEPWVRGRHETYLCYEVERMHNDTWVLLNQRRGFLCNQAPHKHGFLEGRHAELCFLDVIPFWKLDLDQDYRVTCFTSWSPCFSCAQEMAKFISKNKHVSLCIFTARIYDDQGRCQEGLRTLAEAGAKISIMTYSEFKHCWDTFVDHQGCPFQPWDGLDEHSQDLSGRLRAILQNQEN
# NPR1 activator: GC-A (human) enzyme activation. HEK293 GC-A cells, cGMP TR-FRET, EC30 ANP; 0% at EC30 ANP, 100% saturating ANP. activation, % at 10 µM. actives 0.14% (n = 370,000); in the data active = activation above about 40%
# * = called active by the depositor; nt = not tested or not shown; ! = not confirmed by another sample.
SMILES,APOBEC3A inh,GC-B act,FAS-TE inh,A3G deaminase,NPR1 activator
CC(C)Nc1nc(Cl)nc(N(C#N)CN2C(=O)c3ccccc3C2=O)n1,14.3,48.4*,1.3,-0.5,47.7*
C[C@@H]1CN(c2ccc(N3CCN(C(=O)OC(C)(C)C)C[C@@H]3C)cc2C#N)C[C@H](C)O1,nt,8.2,nt,nt,4.4
N#C/C(=C\c1c(N2CCOCC2)nc2ccccn2c1=O)S(=O)(=O)c1ccccc1,-3.4,5.9,11.6,-0.1,0.8
COc1ccc([N+](=O)[O-])cc1NC(=O)CSc1ccccc1,-2.4,-1.9,38.7,-0.5,0.7
Cc1ccc(Cc2c(-c3ccc(Br)cc3)nc3cc(C)ccn23)cc1,nt,45.7*,24.3,nt,33.8
O=C(c1cnn2c(C(F)(F)F)cc(-c3ccc4c(c3)OCO4)nc12)N1CCCC1,-0.2,44.8*,2.4,0.8,37.8
O=C1[C@H]2[C@@H](c3ccc(F)cc3)N3C(=O)N(c4cccc(Cl)c4)C(=O)[C@@]3(Cc3ccccc3)[C@H]2C(=O)N1C1CCCCC1,1.9,-17.6,72.1*,16.5,-15.5
COC(=O)c1cccc(-n2sc3ccccc3c2=O)c1,-1.5,8.6,-14.3,77.6*,7.3
COC(=O)c1ccccc1NC(=S)N(Cc1ccc2c(c1)OCO2)Cc1cc2cc(C)ccc2[nH]c1=O,-4.7,2.8,45.4,-5.2,0.9
O=c1n(Cc2ccc(Cl)cc2)c2sc3c(c2c2ncnn12)CCCC3,-3.2,48.7*,14.5,-5.6,34.4
O=C(CCN1CCC2CCC(C2)C1)c1ccccc1 (stereo not drawn),nt,-5.8,-5.3,nt,53.1*
O=C(CCc1[nH]c2ccccc2c1Sc1ccccc1)NCCO,-4.1,16.1,9.9,-0.1,43.3*
C/C(Cl)=C\Cn1c(Nc2ccccc2)nc2c1c(=O)n(C)c(=O)n2C,1.3,54.9*,2.9,-1.6,61.9*
CCOC(=O)CSc1nc2c(sc3ccc([N+](=O)[O-])cc32)c(=O)n1Cc1ccco1,2.2,50.2*,35.5,1.0,48.1*
CCN1C(=NCCc2ccc(Br)cc2)N[C@@H](c2ccccc2)[C@H](C(=O)OC)[C@H]1C,38.6,-8.2,2.6,8.7,-3.4
CCOC(=O)CC[C@H]1CC[C@]2(CCCN(C(=O)c3ccccc3)C2)O1,nt,-10.8,nt,nt,2.6
COc1ccc(-c2nc3ccccc3n2Cc2ccccc2)cc1,0.3,38.9*,5.1,-0.9,37.5
CCOc1ccc(-n2c(SCC(=O)Nc3ccc(S(=O)(=O)Nc4nccs4)cc3)nnc2-c2ccco2)cc1,nt,2.3,nt,nt,0.1
Cc1ccc2c(c1)C1CN(C)CCC1N2C(=O)COc1ccc(N(C)C(=O)C(C)(C)C)cc1 (stereo not drawn),8.8,1.0,-0.8,1.3,-0.8
COC(=O)[C@H]1C[C@@]2(N3CCCCC3)c3ccccc3N(S(=O)(=O)c3ccccc3)[C@H]2N1,nt,-5.9,nt,nt,-6.8
CCCCN(C)S(=O)(=O)c1ccc2[nH]c(=O)oc2c1,nt,-7.2,nt,nt,3.3
COc1ccccc1-c1cc(C(F)(F)F)nc(S(=O)(=O)CCCC(=O)NC(C)C)n1,2.0,15.6,-5.7,-0.3,73.3*
COc1cc(OC)cc(N(C(=O)c2ccco2)C(C(=O)NC2CCCC2)c2ccc(N3CCOCC3)cc2)c1 (stereo not drawn),1.5,-20.0,9.6,0.9,-19.5
COc1ccc([C@@H]2[C@@H]3C(=O)N(C(C)(C)C)C(=O)[C@@H]3[C@]3(Cc4ccccc4)C(=O)N(c4ccc(Br)cc4)C(=O)N23)cc1,-6.3,nt,11.1,-14.3,nt
CCCC[C@H](C(=O)N(CC)c1ccccc1)[C@@H](O)c1ccc(Cl)cc1,nt,-24.5,nt,nt,-31.1
SMILES,APOBEC3A inh,GC-B act,FAS-TE inh,A3G deaminase,NPR1 activator
Cn1c(=O)c2c(nc(NC3CCCCC3)n2Cc2ccccc2)n(C)c1=O,-7.1,53.7*,7.4,-5.6,78.5*
CC(C)c1ccc(NC(=O)OC2CCC23CCC(c2ccccc2)CC3)cc1 (stereo not drawn),nt,-11.8,nt,nt,2.8
COc1cccc(CNC(=O)[C@H]2CCCN2C(=O)[C@H]2CCCN2C(=O)c2ccc(C)c(C)c2)c1,nt,2.8,nt,nt,1.4
COC(=O)c1ccc(CSc2nc3ccccc3s2)o1,-5.6,nt,21.6,-4.4,nt
O=C1ON=C(c2ccccc2)/C1=C\c1ccco1,11.7,41.8*,-3.8,7.8,27.4
S=c1[nH]nc(-c2ccco2)n1/N=C/C(Cl)=C/c1ccccc1,0.2,-3.9,2.4,2.6,-4.7
COc1ccc(-c2nnc(SCC(=O)Nc3ccc(S(=O)(=O)Nc4cc(C)nc(C)n4)cc3)n2-c2ccc(OC)cc2)cc1,nt,4.6,nt,nt,-1.0
Cc1ccnc(Nc2nc(-c3c(C)nc4sccn34)cs2)c1,-1.5,36.7*,14.5,-10.5,32.0
CCCCn1c(N)c(N(CC)C(=O)c2ccc(N3CCCC3=O)cc2)c(=O)[nH]c1=O,18.7,4.2,-8.2,-1.2,-1.2
C=CCNc1cccc2c1S(=O)(=O)N[C@@H](Cc1ccccc1)CO2,nt,-0.3,nt,nt,0.7
CCOC(=O)C1=C(C(=O)OCC)C2N(Cc3ccc(Br)cc3)c3ccccc3[C@@]23C[C@@H](C(=O)OC)N(S(=O)(=O)c2ccc(Br)cc2)C3=N1 (stereo partly drawn),nt,8.5,nt,nt,2.7
CCCS(=O)(=O)c1c(S(=O)(=O)CCC)c2ccc(C(N)=O)cn2c1C(=O)c1ccccc1,-4.3,41.7*,-0.6,-4.0,34.8
COC(=O)[C@]12C[C@H](CC(=O)NCc3ccc(OC)c(OC)c3)C(=O)N(CCC3=CCCCC3)C1=C[C@H](C(C)(C)C)O[C@@H]2C,nt,4.7,nt,nt,-4.0
COc1ccccc1-c1cc(C(F)(F)F)nc(S(=O)(=O)CCCC(=O)N2CCCCC2C)n1 (stereo not drawn),1.5,8.7,23.4,-3.0,77.7*
COc1ccccc1-c1cc(C(F)(F)F)nc(S(=O)(=O)CCCC(=O)Nc2cccnc2Cl)n1,nt,4.9,12.7,nt,72.5*
Cc1ccsc1C=Nn1c(-c2n[nH]c3c2CCC3)n[nH]c1=S,nt,-6.5,nt,nt,-0.8
COc1ccc2c(c1)[C@@]1(NCCc3c1[nH]c1ccc(OC)cc31)C(=O)N2,nt,1.8,nt,nt,0.9
C=CCn1c(=O)n2ncnc2c2c3c(sc21)CCCC3,nt,1.1,0.8,nt,17.3
O=C1CCCc2c1cc(-c1ccccc1)n2-c1ccc(O)cc1,1.7,6.1,-0.1,3.4,75.5*
CN(C)C=Nc1nc2c(Br)ccc(Br)c2cc1C(=O)NCC(C)(C)C,nt,-8.2,nt,nt,48.2*
CC(=O)Nc1cccc(Oc2ncnc3scc(-c4ccccc4)c23)c1,-0.5,46.2*,10.2,-2.5,38.6
O=C(c1cnn2c(C(F)(F)F)cc(-c3ccc(Br)cc3)nc12)N1CCOCC1,nt,8.5,-4.6,nt,2.1
COc1cc(-c2nc3ccc(C)cn3c2Nc2ccc3c(c2)OCCO3)ccc1O,-6.3,38.9*,5.1,-11.0,35.9
COc1ccccc1-c1cc(C(F)(F)F)nc(S(=O)(=O)CCCC(=O)Nc2cc(C)on2)n1,-4.6,9.7,3.3,-4.7,76.4*
CCCCCCCC/C=C\CCCCCCCC(=O)O,2.1,0.4,62.1*,-5.8,2.4
c1ccc(-c2nc3cnccn3c2Nc2ccc3c(c2)OCCO3)cc1,1.1,36.4*,8.5,2.7,45.1*
c1csc(CNc2ncnc3ccc(-c4ccc5c(c4)OCO5)cc23)c1,3.3,32.5*!,8.5,1.4,2.0
Cc1ccc2c(CC(=O)OC3CCOC3=O)coc2c1 (stereo not drawn),3.7,1.9,-1.6,0.2,43.0*
